# Assay outcomes: PubChem BioAssay, National Center for Advancing Translational Sciences (NCATS)
# FH mod = Identification of activators of human fumarate hydratase by quantitative high-throughput screening; Fumarate hydratase, mitochondrial (Homo sapiens), P07954; FH coupled MDH/diaphorase resazurin fluorescence, 15 min; Potency, µM (highest dose often 79.9 µM), inactives show at the top dose activity change, negative = inhibition, most hits filed as inhibitors; 54,000 tested, 0.22% active; also: potency is read from the fitted curve at half-maximal effect; % is scaled to controls: 0 for no effect and ±100 for the full control effect; the screen sought activators but most active calls are inhibition curves; nearly all actives have a fitted effect of over 45% in size
# GALK inh = inhibitors of human galactokinase (GALK) | P51570 | recombinant GALK, Kinase-Glo ATP luminescence, 1 h | Potency, µM (titrated, usually from 57.5 µM), for the others: at the top dose activity, negative = inhibition, hits mostly inhibitors | 44,000 tested, under 10 active | AID 1347072;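 also: plate controls were full GALK reaction for no effect and reaction lacking GALK for full effect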
#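 5 nM GALK; 35 uM ATP; 100 uM D-galactose; 20 mM HEPES pH 8.0, 5 mM MgCl2, 60 mM NaCl, 1 mM DTT, 0.01% BSA; 1 h RT; Kinase-Glo Plus luminescence.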
# B2AR arrestin ag = agonists recruiting beta-arrestin to human beta2-adrenergic receptor; 44,000 tested, under 10 active; HTLA Tango cells, beta-arrestin recruitment, luciferase luminescence, 18 h; AID 1347077; Potency, µM (series often up to 46.1 µM), hits mostly activators;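 also: potency is read from the fitted curve at half-maximal effect; 0% = DMSO and full agonism = EC100 isoproterenol or metaproterenol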
#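 Tango cell line, 1% FBS DMEM; cpd titration up to 46 microM; 18 hr, 37 degrees C, 5% CO2. Luciferin/ATP substrate mix added, 15 min RT, luminescence. %Activity, CRC fitting, curve-class categorization.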
# NTMT1 inhibitor = blocks human N-terminal methyltransferase 1 activity | Potency, µM (top dose mostly 114 µM), for the others: at the top dose activity change, negative = inhibition, actives largely listed as inhibitors | AID 1645870 | NTMT1 MTase-Glo SAH luminescence, purified enzyme | 59,000 tested, 2.5% active;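 also: potency is read from the fitted curve at half-maximal effect; plate controls were DMSO vehicle for no effect and no enzyme for full effect; nearly all actives have a fitted effect of over 65% in size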
# Target sequence (Q9BV86 whole entry, looked up): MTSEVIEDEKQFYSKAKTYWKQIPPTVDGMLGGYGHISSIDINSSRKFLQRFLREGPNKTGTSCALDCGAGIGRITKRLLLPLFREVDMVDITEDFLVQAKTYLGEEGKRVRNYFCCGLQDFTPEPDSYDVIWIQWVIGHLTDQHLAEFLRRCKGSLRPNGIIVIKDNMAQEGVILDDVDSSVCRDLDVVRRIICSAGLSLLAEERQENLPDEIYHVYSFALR
# GALC G270D act = enhancers of human galactocerebrosidase G270D mutant activity in cells | 145M-Twi-hGALC-G270D cells (Twitcher mouse brain line with human GALC G270D), HMU-beta-Gal fluorescence, 48 h | Potency, µM (doses to about 57.5 µM), hits mostly activators | 45,000 tested, 0.1% active; also: potency is read from the fitted curve at half-maximal effect; 0% is about no effect; nearly all actives have a fitted effect of over 65% in size
#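 Fluorogenic HMU-b-Gal hydrolysis (0.1 mM final, pH 5.2 citrate-phosphate with 1 mg/mL sodium taurocholate; carbonate stop buffer) measures mutant GALC activity after compound treatment of live 145M-Twi Twitcher brain cells stably carrying human GALC-G270D, with wild-type GALC line alongside; activation sought.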
# TSG101-PTAP inh = blocks PTAP binding to human TSG101, validation; Q99816; Fluorescence polarization, FITC-PTAP peptide/Tsg101, 20 min; Potency, µM (highest dose often 115 µM), actives largely listed as inhibitors; 44,000 tested, under 10 active; AID 1347069; also: potency is read from the fitted curve at half-maximal effect; 0% is about no effect
# Target sequence (Q99816 whole entry, looked up): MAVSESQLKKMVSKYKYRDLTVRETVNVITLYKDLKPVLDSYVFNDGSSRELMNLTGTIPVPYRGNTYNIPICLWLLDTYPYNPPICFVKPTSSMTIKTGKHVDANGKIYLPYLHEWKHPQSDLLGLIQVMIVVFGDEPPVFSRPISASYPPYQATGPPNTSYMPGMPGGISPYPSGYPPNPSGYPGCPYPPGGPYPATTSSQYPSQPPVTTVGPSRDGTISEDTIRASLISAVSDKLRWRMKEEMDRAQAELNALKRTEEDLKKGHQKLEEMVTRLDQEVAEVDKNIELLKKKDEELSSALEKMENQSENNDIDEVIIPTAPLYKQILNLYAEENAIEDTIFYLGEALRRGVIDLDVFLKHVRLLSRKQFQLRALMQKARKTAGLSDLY
#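 Compounds pinned into 10 uM Tsg101 binding domain, then 50 nM FITC-PTAP peptide added in pH 7.5 HEPES buffer; FP read after 20 min, room temperature. Total S+P intensity flags fluorescent compounds; active cut-off <25 µM, efficacy <60%.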
# * hit, by the source's call; i = inactive; u = inconclusive; x = not tested or not shown; ! = a repeat was not active; [ ] = dose if it differs, or a comment. This is one part of a sample in which hits are shown more often than they occur. Calls follow the shape of the dose curve; as a rule, active = well fitted curve in the direction sought with a large enough effect; inconclusive = small, poorly fitted or top-dose-only effect, or another doubt; inactive = no such curve, though single readings can be large; an effect the other way counts as inactive or inconclusive.
SMILES,FH mod,GALK inh,B2AR arrestin ag,NTMT1 inhibitor,GALC G270D act,TSG101-PTAP inh
C/C=C(\C)C(=O)OC[C@H]1O[C@@H](O[C@H]2[C@@H](O[C@H]3O[C@H](CO)[C@@H](O)[C@H](O)[C@H]3O[C@@H]3O[C@H](CO)[C@@H](O)[C@H](O)[C@H]3O)O[C@H](COC(=O)/C(C)=C/C)[C@@H](O)[C@@H]2O)[C@H](O)[C@@H](O)[C@@H]1O,6%[20.6 µM],x,x,-5%[12.6 µM],x,x
Cc1ccc(C(=O)Nc2noc3ccccc23)cc1,0%,x,x,25µM*,x,x
CC(C)c1ccc(-c2cc(=O)c3ccccc3o2)cc1,-8%,x,x,0%[57.5 µM],x,x
CCOC(=O)C1CCN(c2cc3c(cc2NC(=O)c2ccccc2Cl)n(C)c(=O)n3C)CC1,u,0%,i,-17%,i,i
O=C(OCC#CCSc1nnc(-c2ccc3ccccc3c2)o1)c1cccc(F)c1,x,x,x,10%[57.5 µM],x,x
CC(O)(C#Cc1ccc2c(c1)N(c1nc(N)ncc1Cl)CC2)c1nccs1 (stereo unspecified),-5%[53.3 µM],x,x,35µM*,x,x
CC1(CCOC2OC(CO)C(O)C(O)C2O)CCC23OC2(C1)C(O)CC1C(C)(C(=O)O)CCCC13C (stereo unspecified),19%[53.3 µM],x,x,-3%[29.8 µM],x,x
Brc1c(Br)c(Br)c2[nH]cnc2c1Br,-15%[53.3 µM],x,x,x,x,x
COc1ccc(-c2ccc3c(N4CCOCC4C)nc(N4CCOCC4C)nc3n2)cc1CO (stereo unspecified),23%,x,x,-12%[57.5 µM],x,x
COC(=O)c1c(SC)nc2ccccc2c1OCc1cccc(C)c1,-13%,0%,i,-5%,i,i
CCOc1ccc(NC(=O)CSc2oc(-c3ccco3)nc2S(=O)(=O)c2ccc(Cl)cc2)cc1,-16%,4%,i,79µM*,i,i
COc1ccc(CCNC(=O)Cn2nc(C)c3c(C)n(-c4ccc(C)cc4)nc3c2=O)c(OC)c1,-14%,4%,i,45µM*,i,i
Cc1ccc(NC(=O)Nc2ccc3nc(N4CCN(C)CC4)cc(C)c3c2)cc1C,1%,2%,i,89µM*,i,i
CC1=C[C@H]2[C@@H](CC1=O)[C@H](C)C[C@H](O)[C@H]2C(C)C,-8%,x,x,12%[57.5 µM],x,x
Cc1ccc(OCCn2c(CCNC(=O)c3cccnc3)nc3ccccc32)cc1,x,x,x,2%[57.5 µM],x,x
O=C1NC(=O)/C(=C/c2ccc3c(c2)OCO3)S1,32µM*,x,x,3%,x,x
CCC(=O)N1c2ccccc2CC1C(=O)NCCCN1CCN(c2ccc(F)cc2)CC1 (stereo unspecified),-25%,4%,i,89µM*,i,i
CC(C)=CCC/C(C)=C/CC/C(C)=C/COC1OC(COC2OCC(OC3OCC(O)C(O)C3O)C(O)C2O)C(O)C(OC2OC(C)C(OC3OC(C)C(OC4OCC(OC5OC(C)C(O)C(O)C5O)C(O)C4O)C(O)C3O)C(O)C2O)C1O (stereo unspecified),11%[13.5 µM],x,x,u,x,x
Nc1ncnc2c1C(=O)N(c1ccc(C3CCC(CC(=O)O)CC3)cc1)CCO2 (stereo unspecified),-5%,x,x,2%,x,x
O=C(Nc1ccc(F)cc1F)N1CCN(c2ccc(Cl)c(Cl)c2)CC1,-25%,-2%,i,1%,i,i
CCC(NC(=O)CC(NC(=O)C(CO)NC(=O)C(CC)NC(=O)c1ccc[nH]1)c1ccccc1)C(=O)O (stereo unspecified),6%[20.6 µM],x,x,16%[12.6 µM],x,x
N#Cc1cnc2cnc(NCc3cccnc3)cc2c1Nc1ccc(F)c(Cl)c1,0%,x,x,u,x,x
COc1ccc(C2=N[C@@H](c3ccc(Cl)cc3)[C@@H](c3ccc(Cl)cc3)N2C(=O)N2CCNC(=O)C2)c(OC(C)C)c1,-7%,x,x,2%[57.5 µM],x,x
CN[C@H]1CCN(C(=O)c2ccc(Nc3ncc(F)c(-c4cnc(C)n4C(C)C)n3)cc2)C1,-9%,x,x,-22%,x,x
CN1CCCN(C(=O)c2cccc(-c3ccc(/C=C4\C(=O)Nc5ccc(Cl)cc54)o3)c2)CC1,-29%,x,x,7.9µM*,x,x
SMILES,FH mod,GALK inh,B2AR arrestin ag,NTMT1 inhibitor,GALC G270D act,TSG101-PTAP inh
COCCCNC(=O)c1ccc2nc(CCc3ccccc3)oc2c1,-3%,0%,i,0%,i,i
C=C1c2cccc(O)c2C(O)=C2C(=O)[C@]3(O)C(O)=C(C(N)=O)C(=O)[C@@H](N(C)C)[C@@H]3[C@@H](O)[C@H]12,-24%[53.3 µM],x,x,25µM*,i,x
O=C(Nc1ccc2oc(-c3cccnc3)nc2c1)c1ccc(-c2ccc(Cl)cc2)o1,-2%,-19%,i,u,i,i
Cc1ccc(-c2cc(C(=O)Nc3ccncc3)c3ccccc3n2)cc1C,x,x,x,0%,x,x
CCN(CC)c1cc(C)c2cc(NC(=O)c3cc(OC)cc(OC)c3)ccc2n1,u,0%,i,-15%,i,i
CS(=O)(=O)NCC1CCC(Nc2nc3c(s2)CCSc2ccccc2-3)CC1 (stereo unspecified),-8%,x,x,5%[57.5 µM],x,x
O=C(NO)c1cnc(NC2(c3ccccc3)CC2)nc1,x,x,x,11%,x,x
Cc1c(-c2ccc(Cl)cc2)c(=O)oc2c(CN3CCCC3)c(O)ccc12,-11%,0%,i,-5%,40µM*,i
CCc1ccc(/C=C2/SC(=S)NC2=O)cc1,16µM*,x,x,-3%,x,x
O=C(O)c1cccc(-n2cccc2/C=C2/C(=O)N(Cc3ccc(F)cc3)C(=O)N2Cc2ccc(F)cc2)c1,x,x,x,79µM*,x,x
CCC(=O)Oc1ccc(/C=C(\C#N)c2nc3ccccc3[nH]2)cc1OC,-7%,-2%,i,25µM*,i,i
CCOC(=O)C1CCN(c2cc3c(cc2NC(=O)c2ccc(Cl)cc2)n(C)c(=O)n3C)CC1,20µM*,-1%,i,-12%,i,i
O=S(=O)(c1ccc(Cl)cc1)c1nnn2c1nc(NCc1ccccc1)c1sccc12,-11%,-8%,i,89µM*,i,i
Cc1cc(Nc2cccc(C(F)(F)F)c2)nc2ccc(NC(=O)c3cncc(Br)c3)cc12,32µM*,2%,i,2%,i,i
CSCC[C@H](NC(=O)[C@H](CCSC)NC(=O)CNC(=O)[C@H](Cc1ccc(O)cc1)NC(=O)[C@H](Cc1ccccc1)NC(=O)[C@H](CCCN=C(N)N)NC(=O)[C@H](CC(=O)O)NC(=O)[C@@H]1CCCN1C(=O)[C@H](CC(=O)O)NC(=O)[C@@H]1CCCN1C(=O)[C@@H]1CCCN1C(=O)[C@@H](N)CC(=O)O)C(N)=O,8%[20.6 µM],x,x,10%[12.6 µM],x,x
Cc1ccc(-c2nc(NC(=O)CSc3cc(C)c4ccccc4n3)ns2)cc1,-2%,0%,i,40µM*,i,i
CCS(=O)(=O)N1CCc2cc(C(=O)NCCc3ccccc3)ccc21,-10%,2%,i,89µM*,i,i
COc1cc2ncc(-c3ccccc3)nc2cc1OC,2%,x,x,-4%[57.5 µM],x,x
CCC(=C(c1ccc(O)cc1)c1ccc(OCCNC)cc1)c1ccccc1,-4%[53.3 µM],x,x,24µM*,x,x
O=C(COc1ccc(Cl)cc1)Nc1sc2c(c1C(=O)Nc1cccc(Cl)c1)CCCC2,3%,-18%,i,25µM*,i,i
FC(F)(F)c1ccccc1-c1nc(NCc2ccc(-c3cccc(Cl)c3)cc2)c2ccccc2n1,x,x,x,18%,x,x
CC(C)CN(CC(=O)N(CCCN1CCCC1=O)CC(N)=O)C(=O)CNCCc1ccccc1F,13%,x,x,15%,x,x
